# Assay outcomes (PubChem BioAssay)
# DRD3 antagonist = antagonists of human D3 dopamine receptor; P35462; D3R cells, DiscoveRx beta-arrestin luminescence, antagonist mode; hits give low values; max response, negative = inhibition, %; 360,000 compounds, 2.5% hits; in the data active = max response below about -50%; inconclusive = no clear call, values can overlap the other calls; also: % is scaled to controls: 0 for no effect and ±100 for the full control effect
#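 Cells plated overnight at 1500 cells/well, then exposed to library compounds with dopamine controls for 90 minutes at 37 degrees C. DiscoveRx reagent added for 30–60 minutes at room temperature; luminescence read, quantitative HTS format.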
# RGS4 inh = blocks human RGS4-accelerated GTP hydrolysis; Potency, µM (series often up to 114 µM), without a hit: at the highest dose activity change, negative = inhibition, most hits filed as inhibitors; Transcreener GDP fluorescence polarization, RGS4-accelerated GTP hydrolysis; AID 504845; P49798; 390,000 compounds, 0.039% hits; also: potency is read from the fitted curve at half-maximal effect; % is scaled to controls: 0 for no effect and ±100 for the full control effect; nearly all actives have a fitted effect of over 75% in size
#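 MLSMR compounds (23 nl, pin-transferred) preincubated 10 min at room temperature with a 500nM (2x) first reagent, then RGS4 at 900nM (2x) plus Transcreener GDP mix added; fluorescence polarization (620/688 nm) read before and after 90 min at 30 °C.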
# B2AR arrestin = recruits beta-arrestin to the human beta2-adrenergic receptor | 330,000 compounds, 0.02% hits | AID 492947 | Potency, µM (series often up to 46.1 µM), for the others: top-dose activation, most hits filed as activators | beta-arrestin recruitment to beta2AR, cell-based reporter | P07550;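 also: potency is read from the fitted curve at half-maximal effect; 0% = DMSO controls and full agonism = EC100 isoproterenol or metaproterenol; nearly all actives have a fitted effect of over 65% in size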
# DRD3 agonist = activates the human D3 dopamine receptor; D3R DiscoveRx beta-arrestin cells, luminescence, 90 min; max activation, %; 410,000 compounds, 0.58% hits; AID 652048; in the data active = max activation above about 30%; also: 0% is about no effect
#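 Agonist-mode cell screen: cells plated at 1500/well and incubated overnight at 37 °C, then exposed to library compounds for 90 min at 37 °C. Detection reagent was added for 30–60 min at room temperature, and luminescence was read.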
# BRCA1 expr up = activators of BRCA1 expression; MCF7-BRCA1-FFLuc reporter, luminescence, 48 h; response scale: scaled: vehicle 0%, 10 µM genistein 100%; Potency, µM (titrated, usually from 46.1 µM), inactives show at the highest dose activation, usual class: activators; 380,000 compounds, 1.1% hits; AID 624202; also: potency is read from the fitted curve at half-maximal effect; nearly all actives have a fitted effect of over 80% in size
#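 Quantitative HTS in MCF7 cells stably reporting BRCA1 expression via firefly luciferase. Compound treatment lasts 48 h at 37 °C in phenol-red free MEM. Activation is expressed relative to genistein at 10 microM and DMSO.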
# PTHR1 agonist = PTHR1 (human) receptor agonism; Potency, µM (top dose mostly 115 µM), for the others: at the highest dose activation, usual class: activators; HEK293 GP2 PTHR1 cells, GloSensor cAMP luminescence, 1 h; AID 743266; 410,000 compounds, 0.075% hits; also: potency is read from the fitted curve at half-maximal effect; nearly all actives have a fitted effect of over 55% in size
# Target sequence (Q03431 whole entry, looked up): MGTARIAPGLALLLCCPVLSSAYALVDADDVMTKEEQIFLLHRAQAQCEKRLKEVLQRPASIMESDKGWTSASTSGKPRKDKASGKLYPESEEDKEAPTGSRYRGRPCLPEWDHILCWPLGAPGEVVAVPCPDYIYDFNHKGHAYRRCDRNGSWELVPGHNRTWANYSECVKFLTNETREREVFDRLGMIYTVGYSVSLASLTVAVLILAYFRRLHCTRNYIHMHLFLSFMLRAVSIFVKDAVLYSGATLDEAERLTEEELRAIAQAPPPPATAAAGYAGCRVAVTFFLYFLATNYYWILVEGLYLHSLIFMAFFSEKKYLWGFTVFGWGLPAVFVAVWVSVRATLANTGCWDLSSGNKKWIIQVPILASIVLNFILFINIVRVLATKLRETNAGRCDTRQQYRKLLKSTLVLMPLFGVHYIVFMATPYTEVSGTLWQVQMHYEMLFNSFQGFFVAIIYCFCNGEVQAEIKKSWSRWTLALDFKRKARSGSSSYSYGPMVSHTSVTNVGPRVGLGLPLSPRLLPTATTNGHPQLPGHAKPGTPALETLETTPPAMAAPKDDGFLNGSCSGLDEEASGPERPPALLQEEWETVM
#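 HEK-293-derived GP2 cells expressing PTHR1 and a GloSensor cAMP reporter, 3,000/well, plated overnight, given luciferin plus IBMX (each 0.5 mM as added) for 1 h at 37 °C, then compound for 1 h at 37 °C. Luminescence was read after 15 min at room temperature.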
# Active calls of the source: *; i = inactive; ? = inconclusive; . = no result shown; [ ] = another dose, or the depositor's remark. Most compounds without a hit are left out; they make up all but 3.7% or so of the library. Unless noted, calls follow the shape of the dose curve; as a rule, active = well fitted curve in the direction sought with a large enough effect; inconclusive = small, poorly fitted or top-dose-only effect, or another doubt; inactive = no such curve, though single readings can be large; an effect the other way counts as inactive or inconclusive.
SMILES,DRD3 antagonist,RGS4 inh,B2AR arrestin,DRD3 agonist,BRCA1 expr up,PTHR1 agonist
Oc1cc(Cl)c(Cl)c(Cl)c1,68,18%,.,61*,-22%,-89%
CCOC(=O)C1(CCc2ccccc2)CCN(Cc2ccc3c(c2)OCCO3)CC1,?,-8%,0%,-11,-53%,-22%
CC[C@@H](O)C(C[C@@H](C)N(C)C)(c1ccccc1)c1ccccc1,.,.,.,7,.,.
COC(=O)C1=C(c2ccc(OCc3ccccc3)cc2)C[C@@H]2CC[C@H]1N2C(=O)NCCCc1ccccc1,-51*,21%,-4%,-9,0%,i
C=C1C(O)[C@@H]2O[C@]3(CC[C@H](/C=C/C(C)[C@@H]4CC(C)=CC5(O[C@H](C[C@@](C)(O)C(=O)O)CCC5O)O4)O3)CC[C@H]2O[C@@H]1C(O)CC(C)[C@H]1OC2(CCCCO2)CCC1C (some centres not stated),-132*,5%,-2%,-70,?,-53%
O=c1c2ccccc2nc(-c2ccco2)n1-c1ccc(Br)cc1,0,-37%,6%,5,-43%,-10%
CCN1C(=O)NC(=O)/C(=C\c2cn(CC(=O)O)c3ccccc23)C1=O,.,.,0%,.,.,.
CCOP(=S)(OCC)O/N=C(\C#N)c1ccccc1,.,.,.,-2,.,.
O=C(c1ccccc1)N1CCN(CCc2ccccc2)CC1,-6,57%,0%,-19,1%,-10%
Cc1ccc(CN2CCN(C)CC2)c(C)c1,-16,-2%,0%,2,-7%[1.84 µM],4%
CC(=O)[C@@H]1CC[C@H]2[C@@H]3CC[C@@H]4CC(=O)CC[C@]4(C)[C@H]3CC[C@]12C,.,230%[56.9 µM],.,.,.,.
OCCN1CCN(CCCN2c3ccccc3Sc3ccc(C(F)(F)F)cc32)CC1,-96*,?,0%,-86,-16%,i
O=C(Cc1ccccc1)N1CCN(C2CCCC2)CC1,-72*,-11%,0%,-4,-21%,-3%
C[C@]12CC[C@@H]3c4ccc(OC(=O)N(CCCl)CCCl)cc4CC[C@H]3[C@@H]1CC[C@@H]2OP(=O)(O)O,.,.,.,-8,.,.
Cc1cccc(OCCNc2ncccc2[N+](=O)[O-])c1,43,.,.,-8,11µM*,-30%
O=[N+]([O-])c1cc(F)c(N2CCCC2)cc1Br,8,-2%,0%,24,0%,-22%
COc1ccc(CN2Cc3cnnn3-c3ccccc3C2C#N)cc1 (configuration not stated),-78*,?,.,-34,-82%,-95%
Oc1cc[c]([Hg][Cl])cc1,.,.,.,-30,.,.
CC[C@@H](CO)NC(=O)[C@H]1C=C2c3cccc4c3c(cn4C)C[C@H]2N(C)C1,.,i,.,.,.,.
Cc1cc2c(C(C)C)c(O)c(O)c(C=O)c2c(O)c1-c1c(C)cc2c(C(C)C)c(O)c(O)c(C=O)c2c1O,.,4.2µM*,0%,13,-70%,.
Cc1ccc2c(c1)c(C1=c3ccccc3=NC1=O)c(O)n2C,-80*,-27%,5%,-5,-81%,-34%
CCOC(C(=O)OCCCN(CC)CC)(c1ccccc1)c1ccccc1,-55*,-4%[11.4 µM],-1%,-11,-19%,i
Cc1cc(-c2nnn(CCCOC(C)(C)C)c2C)ccc1-c1cn(CCCOC(C)(C)C)nn1,30,.,.,3,2%,-86%
CC(C)c1ccc2c(c1)C(N1CCNCC1)Cc1ccc(F)cc1S2 (configuration not stated),-63*,-5%,.,-10,-87%,20%
CNc1ccc(C(=O)CC(O)CCC(C)C2OC(=O)CC(O)CC(=O)CC(O)CC(O)CC(O)CC(O)CC3(O)CC(O)C(C(=O)OC)C(CC(O[C@@H]4O[C@H](C)[C@@H](O)[C@H](N)[C@@H]4O)/C=C/C=C/C=C/C=C/C=C/C=C/C=C/C2C)O3)cc1 (some centres not stated),.,.,.,8,.,.
COc1ccc(CN2CCCC(C(=O)c3ccc(Cl)cc3)C2)c(OC)c1 (configuration not stated),-60*,?,0%,-11,-36%,-33%
O=C(O)Cn1cc(/C=C2\C(=O)NC(=O)N(Cc3ccco3)C2=O)c2ccccc21,-64*,-28%,0%,-14,-3%,-4%
C=CCN1C(=O)C2(C(C(=O)OCC)=C(N)Oc3ccccc32)C2=C1CCCC2=O (configuration not stated),14,10%,0%,0,2%,i
